Screens as filed in PubChem.
VACV Venus inh – qHTS for Stage-Specific Inhibitors of Vaccinia Orthopoxvirus: Venus Reporter Primary qHTS; Vaccinia virus Venus reporter expression, fluorescence; actives 0.46% (n = 330,000); Potency, µM (highest dose often 36.5 µM), for inactives: at the highest dose activity change, negative = inhibition, usual class: inhibitors; calls by dose curve; tested in A549 cells; further: nearly all actives have a fitted effect of over 30% in size
LASV entry inh – qHTS for Inhibitors of binding or entry into cells for Lassa Virus; AID 540256, 2011; Potency, µM (titrated, usually from 37.9 µM), for the others: top-dose activity change, negative = inhibition, actives largely listed as inhibitors; actives 1.2% (n = 300,000); Lassa virus pseudotype entry inhibition, cell reporter; calls by dose curve; tested in HEK293 cells; further: nearly all actives have a fitted effect of over 50% in size
Sm TGR inh – qHTS Assay for the Inhibitors of Schistosoma Mansoni Peroxiredoxins. Schistosoma mansoni thioredoxin glutathione reductase (TGR), Q962Y6. purified TGR, DTNB reduction, TNB absorbance 405 nm. Potency, µM (doses to about 114 µM), for the others: at the highest dose activity change, negative = inhibition, usual class: inhibitors. actives 3% (n = 360,000); active means well fitted inhibition curve with a large enough effect; inconclusive means small, poorly fitted or top-dose-only effect; inactive means no such curve, though single readings can be large or run the other way; further: nearly all actives have a fitted effect of over 60% in size
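First, TGR (20 nM dispensed) and NADPH were mixed with compound. Second, a 15 min room-temperature incubation followed. Third, further NADPH and then DTNB were added to start the reaction. Finally, TNB absorbance was monitored kinetically.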
Marburg entry inh – qHTS for inhibitors of binding or entry into cells for Marburg Virus; Potency, µM (top dose mostly 37.8 µM), inactives show top-dose activity change, negative = inhibition, actives largely listed as inhibitors; Marburg virus pseudotyped entry inhibition, cell reporter; actives 1.8% (n = 300,000); AID 540276, 2011; calls by dose curve; tested in HEK293 cells
FMDV antiviral – High Throughput Screening for Foot and Mouth Disease Virus Antivirals; actives 1.2% (n = 410,000); AID 1159524, 2015; Potency, µM (top dose mostly 57.9 µM), inactives show top-dose activity change, negative = inhibition, actives largely listed as inhibitors; FMDV antiviral cell-based qHTS; calls by dose curve; tested in HEK293T cells; further: read-out not given here; nearly all actives have a fitted effect of over 45% in size
Vaccinia mCherry – qHTS for Stage-Specific Inhibitors of Vaccinia Orthopoxvirus: mCherry Reporter Primary qHTS | Vaccinia virus mCherry reporter infection, fluorescence | Potency, µM (top dose mostly 36.5 µM), without a hit: at the highest dose activity change, negative = inhibition, most hits filed as inhibitors | actives 0.63% (n = 310,000) | AID 720579, 2013; calls by dose curve; tested in A549 cells; further: nearly all actives have a fitted effect of over 35% in size
Starred values were filed as active, the others as inactive; i = inactive; ? = inconclusive; / = no result shown; ! = a repeat was not active; [ ] = another dose, or the depositor's remark. Shown are actives, neighbours in structure and some others; about 5.4% of the full set was active somewhere. On the % scale 0 is the no-effect control and ±100 the full control effect; potency means the concentration at half of the fitted maximal effect.

SMILES	VACV Venus inh	LASV entry inh	Sm TGR inh	Marburg entry inh	FMDV antiviral	Vaccinia mCherry
NC(=O)c1ccccc1OCC(=O)N1CCC(Cc2ccccc2)CC1	/	/	7.4%	/	31.6µM*	/
CC(C)c1ccc(NCCC(=O)c2ccc(Br)cc2)cc1	-8.7%	7.8%	?	?	-13.4%	-10.6%
O=C(Nc1ccccc1C(F)(F)F)N1CCOc2ccc(Cl)cc21	-4.7%	?	1.1%	/	-3.6%	10.2%
CC1=C(C(=O)Nc2cccnc2)C(c2ccc(F)cc2)n2nc(-c3cccc(C)c3)nc2N1 (centres undefined)	-13.3%	-11.3%[46.1 µM]	0.9%	?	-15.1%	-3.9%
NC(=O)c1ccc(C(=O)Nc2ccc([As](=O)(O)O)cc2)cc1	/	/	44.7µM*	/	/	/
CCCCNC(=O)Nc1ccc([C@@](O)(C(=O)OCC)C(F)(F)F)cc1	/	/	/	-1.1%	/	/
COc1cc(OC)nc(-n2ncc(Br)c(Br)c2=O)n1	11.2µM*	1.26µM*	1.78µM*	1.64µM*	10µM*	?
Cc1ccc(/C=C/C(=O)O)cc1S(=O)(=O)NCc1cccnc1	-8.7%	-3.3%[46.1 µM]	22.4µM*	?	-9.7%	i
CCN(CC)S(=O)(=O)c1ccc2oc(C(=O)Nc3ccc(OC)cc3OC)c(C)c2c1	-14.8%	6.51µM*	-16.7%	?	-14.5%	-6.5%
O=C(COc1ccccc1)Nc1ccc2nc(SCCOc3ccccc3)sc2c1	-5.3%	-15.2%[46.1 µM]	1.5%	-7.9%[46.1 µM]	-20.6%	-14.3%
COc1ccc(/C=N/N2CCN(C)CC2)c(OC)c1OC	0.6%	/	50.1µM*	6.0%[46.1 µM]	18.3%	-10.4%
Cc1ccccc1-n1nnnc1SCC(C)C	-6.6%	13.0%	5.7%	8.2%[46.1 µM]	1.0%	-14.2%
Cc1c(Cl)cccc1N/C(SCC(=O)N1CCCCCC1)=C(/C#N)c1nc2ccccc2s1	-12.4%	?	7.2%	11.2µM*	?	i
COc1cccc(C2c3cc4c(cc3OC(N3CCOCC3)C2C)OCO4)c1O (centres undefined)	?	?	/	-10.7%	-2.4%	-14.0%
COc1ccc(N[C@H]2CC(=O)N(C)C2=O)cc1	/	/	/	4.2%	/	/
COc1ccc(C2(CNC(=O)c3cc(OC)c(OC)c(OC)c3)CCCC2)cc1OC	-3.0%	-15.9%[46.1 µM]	/	-0.4%[46.1 µM]	21.9%	-12.5%
CC(C)N1C[C@@H](Sc2ccccn2)C[C@H]1C(=O)Nc1ccc2c(c1)Nc1ccccc1CC2	6.8%	/	/	/	-6.2%	-10.2%
COc1cccc(CN2CCC3(CCC(CNC(=O)c4ccccc4)O3)CC2)c1 (centres undefined)	-9.4%	/	/	/	?	-9.2%
COc1ccc(/C=C/c2noc(-c3ccccc3O)n2)cc1	1.6%	11.2µM*	0.9%	?	0.0%	-5.3%
Cc1ccc(NC(=O)CN2C(=O)COc3ccc(S(=O)(=O)NC4CCCC4)cc32)cc1N(C)C	-5.0%	-18.5%[46.1 µM]	5.6%	/	-0.4%	-20.3%
CC(C)C[C@H]1C(=O)N2CCCC2[C@]2(O)O[C@](NC(=O)[C@@H]3C=C4c5cccc6[nH]cc(c56)CC4N(C)C3)(C(C)C)C(=O)N12 (some centres undefined)	25.1%	0.3%	10µM*	-13.6%	-13.2%	-1.2%
CCn1cc(C(=O)NCc2ccco2)c2cc(OC)c(OC)cc2c1=O	/	1.7%	?	-1.8%	-23.4%	/
N#Cc1c(-c2ccco2)c2c([nH]c1=S)CCCC2	10.8%	25.6%	2.82µM*	3.8%	-7.9%	/
O=[As](O)(O)c1ccc(N=Nc2ccc(O)cc2)cc1	-9.4%	/	50.1µM*	/	32.4%	i
O=S(=O)(NCCNCC=Cc1ccc(Br)cc1)c1cccc2cnccc12	?	/	/	/	/	-11.3%
CCC(C)Sc1cccc(-c2nc3ccc(C)cn3c2NCc2ccccc2)c1 (centres undefined)	?	/	-26.8%	/	31.6µM*!	-26.0%
CCN(CC)C(=O)CCS(=O)(=O)c1cccc2nonc12	-16.4%	/	-0.3%	-15.4%[46.1 µM]	-8.7%	-14.2%
